Out of some 320,000 compounds screened, about 2,100 (0.66%) were called active. Roughly 53% stayed inconclusive and do not appear here. The call rests on the fitted dose curve; in most records, active means well fitted inhibition curve with a large enough effect in the signal ratio, with a control signal flat (not every such curve was filed as active); inconclusive means small, poorly fitted or top-dose-only effect, or effect the other way, or a change in a side signal; inactive means flat fitted curve, though single readings scatter; the % refers to the signal ratio. This excerpt belongs to a sample that is enriched for actives.
Potency means the concentration at half of the fitted maximal effect.

The experiment is described as follows: qHTS Assay for Lipid Storage Modulators in Drosophila S3 Cells.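 On cell number change: cells counted by Cell Tracker Red CMTPX staining in the red channel.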 On lipid storage change, negative = inhibition: on the % scale 0 is the no-effect control and ±100 the full control effect. To be noted: BODIPY lipid droplet fluorescence, 18-24 h, cells fed with added oleic acid; cell number change: measured here: cell count max response; series mostly up to 46.1 µM. In short, it runs like this: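 Drosophila S3 cells got compounds at several concentrations plus oleic acid (400 uM solution). Laser-scanning cytometry with 488 nm excitation read lipid droplets at 500-530 nm and cells at 575-640 nm. Percent activity was relative to 20 uM Triacsin C.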
(qHTS replaces the single test concentration by a dilution series.)
Take `C=CCn1c(-c2cccc(OC)c2OC)n[nH]c1=S`: the cell number change is 6.07% and the lipid storage change, negative = inhibition is 16.6% [at 9.22 µM] (inactive).
As for `COc1ccc(N2C(=O)C(CC(=O)Nc3ccccc3)N(CCc3ccc(OC)c(OC)c3)C2=O)cc1` (stereo not given), the Potency entry was “inactive” and the cell number change was 0.202%.
Take `COc1ccc(Cl)cc1NC(=O)C1CCCN(S(=O)(=O)c2cccc3nonc23)C1` (stereo not given): the Potency entry was “inactive” and the cell number change worked out at 8.35%.
The matching figures for `CCN(CC)CCn1c(=N)n(CCO)c2ccccc21`: 3.26 µM (active) and -11.1%.
For `Cc1csc(NC(=O)c2ccc(S(=O)(=O)N3CCCC3)cc2)n1`, in that order: “inactive” and 5.75%.
As to `CC1CN2C(c3ccc(Cl)cc3)=CSC2=N1` (stereo not given), the Potency entry was “inactive” and the cell number change was 15.5%.
Regarding `CCN(CC)CCN1C(=O)C2C(C(=O)Nc3ccc(C(C)C)cc3)C3C=CC2(O3)C1C(=O)NC1CCCCC1` (stereo not given), the Potency result is “inactive” and the cell number change worked out at 1.35%.
The matching figures for `CNC(=O)COC(=O)c1c2c(nc3ccccc13)CCC2`: “inactive” and -0.369%.
For `Cc1ccc(N=Nc2c(O)[nH]c3ccc(F)cc23)cc1`, in that order: 9.2 µM (active) and 2.25%.
The matching figures for `CCC(C)NC(=O)NCc1ccccc1F` (stereo not given): “inactive” and 2.87%.
Regarding `CC(C)n1c(SCC(=O)N2CCCCC2)nc2c1c(=O)n(C)c(=O)n2C`, the Potency is 0.116 µM (active) and the cell number change is -23%.
Consider `Cc1cc(-c2ccc(S(=O)(=O)N3CCN(c4ccc(F)cc4)CC3)s2)on1`, for which the Potency entry was “inactive” and the cell number change worked out at 5.9%.
On to `Cc1cccc(C(=O)N2CCN(c3ncnc4c3cnn4-c3ccccc3)CC2)c1`, for which the Potency result is “inactive” and the cell number change amounted to -21.5%.
For `O=C(O)CSc1nnc(-c2ccc(Cl)cc2Cl)n1Cc1ccccc1`, in that order: 5.8 µM (active) and -15.2%.
On to `NNC(=O)c1csc(-c2ncc(C(F)(F)F)cc2Cl)n1`, for which the Potency result is “inactive” and the cell number change is 17.7%.
For `CC(=O)N=c1c(C#N)cc2c(=O)n3cccc(C)c3nc2n1CCCOC(C)C`, in that order: “inactive” and 13.1%.
In the case of `Cc1noc(C)c1C(=O)Nc1nnc(CC(C)C)s1`, the Potency result is “inactive” and the cell number change came to 23.9%.
In the case of `Cc1ccc(-c2cc(C(F)F)n3ncc(C(=O)N4CCc5ccccc5C4)c3n2)cc1`, the Potency entry was “inactive” and the cell number change was 3.7%.
Regarding `CCOC(=O)C1=C(C)NC(C)=C(C(=O)OCC)C1C`, the Potency result is “inactive” and the cell number change was determined as 8.56%.
`O=C(CSc1nnnn1C1CCCC1)NCc1ccc2c(c1)OCO2`: the Potency result is “inactive”.
For `COC(=O)c1ccc(Cc2ccccc2)o1`, the Potency was 25.9 µM (active) and the cell number change worked out at 0.155%.
In the case of `COCCCN(C(=O)c1ccccc1F)c1nc(-c2ccc(OC)cc2)cs1`, the Potency result is “inactive” and the cell number change turned out to be 7.94%.
Consider `Cc1cccc(C)c1NC(=O)Cn1c(=O)n(CCCC(=O)NC2CCN(Cc3ccccc3)CC2)c(=O)c2ccccc21`, for which the Potency is 4.11 µM (active) and the cell number change was -10.3%.
For `COc1ccccc1CN1CCCC(C(=O)N2CCCCC2)C1` (stereo not given), in that order: “inactive” and -12.4%.
For `O=S(=O)(O)c1cc(OS(=O)(=O)c2ccccc2)cc2ccccc12`, in that order: “inactive” and 6.99%.
For `Cc1cc(C)c2c(N)c(C(=O)Nc3ccc(C)c(C)c3)sc2n1`, in that order: “inactive” and -1.35%.
As for `Cc1ccccc1OCCNc1ccc(C(F)(F)F)cc1[N+](=O)[O-]`, the Potency entry was “inactive” and the cell number change was -21%.
Regarding `CC(NC(=O)CC1Nc2ccccc2NC1=O)c1ccccc1` (stereo not given), the Potency result was “inactive”.
In the case of `Clc1ccc(N2CCN(c3cnc4ccccc4n3)CC2)cc1`, the Potency result is “inactive” and the cell number change was -5.19%.
The matching figures for `COc1cccc(CNC(=O)Cn2c(=O)n(CCC(=O)N3CCCCC3)c(=O)c3sccc32)c1`: 4.11 µM (active) and -6.85%.
For `Cc1ccc(-n2ncc3c(SCc4ccccc4)ncnc32)cc1`, in that order: “inactive” and 8.14%.
The matching figures for `O=C(Nc1ccon1)c1cc2ccccc2oc1=O`: “inactive” and 11.7%.
In the case of `COCCCn1c(=NC(C)=O)c(C#N)cc2c(=O)n3cccc(C)c3nc21`, the Potency entry was “inactive” and the cell number change amounted to 0.683%.
In the case of `COc1ccc(CN2c3cc(S(=O)(=O)N4CCOCC4)ccc3N3CCCC32)cc1` (stereo not given), the Potency is 16.4 µM (active) and the cell number change was 1.21%.
The matching figures for `CC(=O)C(Sc1nnnn1-c1ccc(O)cc1)c1ccccc1` (stereo not given): “inactive” and 5.67%.
For `CC(C)c1ccc(CNCCCSc2ncccn2)cc1`, in that order: “inactive” and -5.03%.
Take `N=c1oc2ccc(Br)cc2cc1C(=O)NC1CCCCCC1`: the Potency result was “inactive” and the cell number change was -5.41%.
For the compound `O=[N+]([O-])c1ccc(N2CCN(CCO)CC2)cc1Sc1nc2ccccc2[nH]1`, the Potency entry is “inactive” and the cell number change is -10.6%.
For `CC(=O)N1C(=O)CC(C)N(C(C)=O)c2ccc([N+](=O)[O-])cc21` (stereo not given), the Potency entry is “inactive” and the cell number change is 1.88%.
For `O=C(CN(c1ccc(F)cc1)S(=O)(=O)c1ccccc1)NC1CC2CCC1C2` (stereo not given), the Potency result is “inactive” and the cell number change came to 10.7%.
The matching figures for `CC1=C(C(=O)Nc2ccccc2)C(c2cccs2)NC(=O)N1` (stereo not given): “inactive” and -4.1%.
Consider `O=C1NC(=O)C(CC(=O)N(Cc2ccco2)C2(C(=O)NC3CCCC3)CCCCC2)N1` (stereo not given), for which the Potency entry is “inactive”.
As to `COc1cc(/C=C2\C(=N)N3N=CSC3=NC2=O)ccc1OS(=O)(=O)c1ccccc1[N+](=O)[O-]`, the Potency entry was “inactive” and the cell number change stood at -11.4%.
The matching figures for `CCn1cc(C(=O)N(C)Cc2ccc(OC(F)F)cc2)c(=O)c2ccc(C)nc21`: 18.4 µM (active) and 19.2%.
The matching figures for `COC(c1ccccc1)c1nnc(CCC(=O)N2CCN(C3CCCC3)CC2)o1` (stereo not given): “inactive” and 22.7%.
The matching figures for `COc1ccc(CCNC(=O)Cn2cccc2C(=O)c2ccccc2)cc1OC`: 25.9 µM (active) and -21.4%.
Turning to `CCC(C(=O)NC1CCCCC1)n1c2ccccc2c2nc(=O)cc(C)n21` (stereo not given), the Potency entry is “inactive” and the cell number change is 1.33%.
For `CN1CCS/C1=C/C=C1\SC(=S)N(CC(=O)O)C1=O`, in that order: “inactive” and -4.93%.
For `CCN(CC(=O)NCc1ccc(F)cc1)C(=O)c1ccc(COc2ccccc2)cc1`, in that order: “inactive” and 2.25%.
The matching figures for `CCC(C)(CC(=O)Nc1nccs1)c1ccccc1` (stereo not given): “inactive” and 7.48%.
Take `O=C(O)C1C2C=CC(O2)C1C(=O)Nc1ccc(S(=O)(=O)N2CCc3ccccc32)cc1` (stereo not given): the Potency result is “inactive” and the cell number change came out at -9.33%.
For `O=C(CCN1C(=O)/C(=C\c2ccccc2)SC1=S)N1CCCCC1`, the Potency entry was “inactive” and the cell number change was 9.57%.
Regarding `O=C(Nc1nc2ccc([N+](=O)[O-])cc2s1)C1CCCO1` (stereo not given), the Potency entry is “inactive” and the cell number change was -16.8%.
On to `COc1ccc2nc(NNC(=O)c3cc(=O)c4ccccc4o3)sc2c1`, for which the Potency was 5.17 µM (active) and the cell number change was 1.29%.
The matching figures for `Cc1ccc(S(=O)(=O)N2CCCN(S(=O)(=O)c3ccc(C)cc3)CC2)cc1`: “inactive” and -15.5%.
For the compound `CC(C)=CCN1CCN(Cc2cnc(-c3ccccc3)s2)CC1CCO` (stereo not given), the Potency result was “inactive” and the cell number change is -2.03%.
Consider `CC1(C)Cc2cccc(OCC(=O)NCc3ccc(F)cc3)c2O1`, for which the Potency result is “inactive” and the cell number change was 2.51%.
For `COCCN(C(=O)COC(=O)/C(=C/c1ccccc1)NC(C)=O)c1c(N)n(Cc2ccccc2)c(=O)[nH]c1=O`, in that order: “inactive” and -11.6%.
`COc1ccccc1CNC(=O)C(c1ccccc1)c1ccccc1`: the Potency entry is “inactive” and the cell number change was 13.6%.
For `O=C(CNc1cccc(S(=O)(=O)N2CCOCC2)c1)Nc1ccccc1F`, in that order: “inactive” and 4.62%.
The matching figures for `CN(Cc1c(F)cccc1Cl)C(=O)CNC(=O)c1cccs1`: “inactive” and -5.78%.
As to `COc1ccc(-n2nc3c(c2NC(=O)CBr)CSC3)cc1`, the Potency entry is “inactive” and the cell number change is 13.3%.
Take `COc1ccc(N2CCCC2)c(NC(=O)c2ccc([N+](=O)[O-])o2)c1`: the Potency was 10.3 µM (active) and the cell number change was determined as 16.1%.
Take `Cc1ccc(CNC(=O)CN2C(=O)c3ccccc3S2(=O)=O)cc1`: the Potency entry is “inactive” and the cell number change was 20.7%.
Take `COc1cc(CN(C(=S)NCC(=O)NC2CC2)C2CCCC2)cc(OC)c1OC`: the Potency entry is “inactive” and the cell number change came to 4.91%.
The matching figures for `CCOC(=O)c1ccc(NC(=O)CSc2nnc(-c3ccncc3)n2C)cc1`: “inactive” and 3.98%.
On to `CCOC(=O)CSc1ccc(S(=O)(=O)N2CCCCC2)cc1[N+](=O)[O-]`, for which the Potency entry is “inactive” and the cell number change is 12.9%.
For `CC(C)Nc1nc(SC(C)C(=O)Nc2ccccc2)nc(N(C)C)n1` (stereo not given), in that order: 8.2 µM (active) and -27.6%.
The matching figures for `O=C(Cc1ccc(F)cc1)Nc1c(C(=O)N2CCN(c3ncccn3)CC2)oc2ccccc12`: “inactive” and 26.3%.
For `C/C(CC(=O)NC12CC3CC(CC(C3)C1)C2)=N\NC(=O)c1cnccn1`, in that order: “inactive” and 1.39%.
Consider `Cc1ccsc1C(=O)OCC(=O)NC1CCCC1`, for which the Potency is 0.517 µM (active) and the cell number change is -11%.
For `CCOC(=O)CNC(=O)CSc1ncnc2c1cnn2-c1ccc(C)cc1`, in that order: “inactive” and -17%.
The matching figures for `CC1(c2ccc(OCC#N)cc2)C=C(c2ccc(OCC#N)cc2)n2nc(C(F)(F)F)nc2N1` (stereo not given): “inactive” and -2.27%.
The matching figures for `Cc1ccccc1OCc1ccc(C(=O)N2CC(C)OC(C)C2)o1` (stereo not given): 32.6 µM (active) and 14.8%.
For `CC(NC(=O)C1CCCCC1)C(=O)NC1=NCCS1` (stereo not given), the Potency was 20.6 µM (active) and the cell number change was -6.79%.
On to `COc1cc(S(=O)(=O)NCc2ccccc2)ccc1F`, for which the Potency entry is “inactive” and the cell number change was 6.61%.
With `COc1cccc(-c2ncc3ccccc3c2COC(=O)c2ccc(Br)cc2)c1`, the Potency entry is “inactive” and the cell number change is 2.33%.
Take `CCC(CC)c1nnc(NC(=O)CN2C(=O)NC3(CCCC3)C2=O)s1`: the cell number change turned out to be 9% and the outcome was “inactive [at 0.369 µM]”.
As to `COc1ccc(CCNC(=O)CN(Cc2ccc(Cl)cc2)S(C)(=O)=O)cc1OC`, the Potency result is “inactive” and the cell number change was 5.74%.
For `COC(=O)COc1ccc(S(=O)(=O)Nc2ccc(NC(C)=O)cc2)cc1`, in that order: 3.66 µM (active) and -0.0647%.
The matching figures for `S=C(NCc1cccc(Cl)c1)NCc1ccco1`: “inactive” and 29.3%.
For `CC(NC(=O)CN(c1ccc(Cl)cc1)S(C)(=O)=O)c1ccccc1` (stereo not given), in that order: “inactive” and 17.6%.
For the compound `Nc1nc(C2CCCN2S(=O)(=O)c2ccc(Cl)cc2)cs1` (stereo not given), the Potency result is “inactive” and the cell number change was -2%.
For the compound `CCc1nnc(NC(=O)CSc2nccn2-c2cccc(C)c2)s1`, the Potency entry is “inactive” and the cell number change was determined as 0.532%.
The matching figures for `CCCn1c(-c2cccc(F)c2)nc2c1c(=O)[nH]c(=O)n2Cc1ccccc1`: “inactive” and 13.3%.
For `CCOc1ccc(C(=O)NC(C(=O)NCC(c2cccs2)N(C)C)C(C)C)cc1` (stereo not given), the Potency entry is “inactive” and the cell number change is -5.63%.
As for `O=C(CN1C(=O)S/C(=C\c2ccccc2F)C1=O)NC1C=CS(=O)(=O)C1` (stereo not given), the Potency entry was “inactive” and the cell number change was -3.44%.
For `Cc1cc(C)cc(-n2c(N)c(C(=O)Nc3c(C)n(C)n(-c4ccccc4)c3=O)c3nc4ccccc4nc32)c1`, in that order: “inactive” and 0.326%.
The matching figures for `COC(=O)/C=C1\NCCNC1=O`: “inactive” and 9.92%.
The matching figures for `Cc1ccc(NC(=O)c2cc(-n3cnnc3)ccc2Cl)cc1`: “inactive” and -2.68%.
As to `CC(C)CC(=O)/C=C/n1c(=S)oc2ccccc21`, the Potency is 23.1 µM (active) and the cell number change is -3.17%.
Consider `Cc1n[nH]c(C)c1C(=O)CC1(O)C(=O)N(CCc2ccccc2)c2ccc(Br)cc21` (stereo not given), for which the Potency entry is “inactive” and the cell number change was found to be 12.8%.
For `Cc1ccc(-c2nnn(CC(=O)N3C(C)CCCC3C)n2)cc1` (stereo not given), in that order: 10.3 µM (active) and -11%.
Consider `O=C(O)CCn1c2ccccc2c2nc3ccccc3nc21`, for which the Potency result is “inactive” and the cell number change was -11.8%.
